Compound activity as filed in PubChem.
Shown is part of a subset that was picked to be rich in hits.
TDP1 cell CPT: qHTS for Inhibitors of human tyrosyl-DNA phosphodiesterase 1 (TDP1): qHTS in cells in presence of CPT | chicken DT40 Tdp1-/-;hTDP1 cells + 20 nM CPT, ATP luminescence, 48 h | Potency, µM (doses to about 46.2 µM), without a hit: at the top dose activity change, negative = growth inhibition, usual class: inhibitors | 420,000 tested, 12% active; also: potency is read from the fitted curve at half-maximal effect; nearly all actives have a fitted effect of over 55% in size
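Cell growth measured by CellTiter-Glo luminescence after a minimum 48 h, 37 C compound exposure with 20 nM CPT in Tdp1-knockout DT40 cells stably expressing hTDP1, seeded 400/well; qHTS titration format.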
IL-1B inflam inh: qHTS for Inhibitors of Inflammasome Signaling: IL-1-beta AlphaLISA Primary Screen. activity change, % at 57.5 µM. THP-1 LPS/ATP IL-1B secretion, AlphaLISA, 16 h; active compounds read low. 360,000 tested, 4.7% active; in the data active = activity change below about -50%; inconclusive = mostly about -30% to -49%
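THP-1 cells pretreated 1 hr with compounds (up to 57.5 uM final), then stimulated with LPS (250 ng/mL final) plus ATP (1.25 mM final); secreted IL-1B measured by AlphaLISA after 16 hr, decreased signal indicating inhibition.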
HT1080 IDH1KD tx: qHTS for induction of synthetic lethality in tumor cells producing 2HG: qHTS for the HT-1080-IDH1KD cell line; Potency, µM (top dose mostly 46.1 µM), inactives show at the top dose activity, negative = toxicity, usual class: cytotoxic; HT-1080 IDH1 knockdown viability, ATP luminescence, 48 h; 360,000 tested, 2% active;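 also: potency is read from the fitted curve at half-maximal effect; 0% = DMSO wells and -100% = cell-free medium wells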
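% activity derives from luminescence (CellTiter-Glo), normalised to DMSO and no-cell wells. HT-1080-IDH1KD cells, 750/well, had 48 h compound exposure at 37 °C.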
TDP1 cell noCPT: qHTS for Inhibitors of human tyrosyl-DNA phosphodiesterase 1 (TDP1): qHTS in cells in absence of CPT; 420,000 tested, 15% active; DT40 Tdp1-/- hTDP1 cells, no CPT, ATP luminescence, 48 h; Potency, µM (highest dose often 46.2 µM), for inactives: at the highest dose activity change, negative = growth inhibition, actives largely listed as inhibitors; also: potency is read from the fitted curve at half-maximal effect; nearly all actives have a fitted effect of over 55% in size
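No-CPT arm: Tdp1-/-;hTDP1 DT40 cells (400/well) plus compounds, incubated ≥48 hr at 37 °C. Readout CellTiter-Glo luminescence.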
HT1080NT lethal: qHTS for induction of synthetic lethality in tumor cells producing 2HG: qHTS for the HT-1080-NT fibrosarcoma cell line | Potency, µM (titrated, usually from 46.1 µM), inactives show at the top dose activity, negative = less viability, hits mostly cytotoxic | AID 686970, 2013 | 360,000 tested, 1.6% active | HT-1080-NT fibrosarcoma viability, CellTiter-Glo ATP luminescence, 48 h;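 also: NT is the 2HG producing partner of a matched IDH1 knockdown line; potency is read from the fitted curve at half-maximal effect; 0% = DMSO-treated cells and -100% = media-only wells without cells; nearly all actives have a fitted effect of over 55% in size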
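Viability by CellTiter-Glo luminescence after 48 h compound exposure at 37C of HT-1080-NT cells (750/well, RPMI, 5% FBS). % activity scaled between DMSO wells and medium-only wells, then curve-fitted and categorized by curve class.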
ALOX12 inh: Primary qHTS assay for inhibitors of human arachidonate 12S-lipoxygenase (ALOX12): Round 2. Polyunsaturated fatty acid lipoxygenase ALOX12 (Homo sapiens), P18054. Potency, µM (top dose mostly 108 µM), without a hit: top-dose activity change, negative = inhibition, actives largely listed as inhibitors. 580,000 tested, 1.1% active. purified 12hLO, xylenol orange hydroperoxide absorbance. AID 1671190, 2021; also: potency is read from the fitted curve at half-maximal effect
Target sequence (P18054 whole entry, looked up): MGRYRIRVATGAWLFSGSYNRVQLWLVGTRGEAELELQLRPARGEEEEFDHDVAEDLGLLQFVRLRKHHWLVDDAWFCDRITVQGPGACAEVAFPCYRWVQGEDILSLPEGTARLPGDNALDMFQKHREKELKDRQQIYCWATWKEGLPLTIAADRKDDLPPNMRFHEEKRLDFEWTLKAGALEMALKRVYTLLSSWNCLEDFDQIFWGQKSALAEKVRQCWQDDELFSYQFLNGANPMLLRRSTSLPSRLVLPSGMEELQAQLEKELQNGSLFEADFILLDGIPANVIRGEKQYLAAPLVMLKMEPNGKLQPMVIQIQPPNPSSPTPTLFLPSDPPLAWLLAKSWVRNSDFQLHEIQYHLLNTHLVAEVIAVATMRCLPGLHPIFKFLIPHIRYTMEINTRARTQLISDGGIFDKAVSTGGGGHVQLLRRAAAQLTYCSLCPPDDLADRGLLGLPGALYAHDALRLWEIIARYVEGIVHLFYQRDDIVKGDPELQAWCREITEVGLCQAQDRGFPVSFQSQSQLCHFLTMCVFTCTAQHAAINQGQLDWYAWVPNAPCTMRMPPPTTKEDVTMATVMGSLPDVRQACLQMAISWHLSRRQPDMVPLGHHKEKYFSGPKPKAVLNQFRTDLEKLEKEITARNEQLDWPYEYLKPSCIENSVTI
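Hydroperoxide product was detected by ferrous iron/xylenol orange as the 573 to 405 nm absorbance ratio. Arachidonic acid at 40 uM (final) was turned over for 30 min at room temperature by 150 nM human 12hLO, pH 7.0 Hepes buffer, after 15 min compound preincubation.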
Numbers without * were called inactive; ? = inconclusive; · = no result shown; [ ] = remark or other dose. Unless noted, calls follow the shape of the dose curve; as a rule, active = well fitted curve in the direction sought with a large enough effect; inconclusive = small, poorly fitted or top-dose-only effect, or another doubt; inactive = no such curve, though single readings can be large; an effect the other way counts as inactive or inconclusive. Unless noted, % is scaled to controls: 0 for no effect and ±100 for the full control effect.

SMILES	TDP1 cell CPT	IL-1B inflam inh	HT1080 IDH1KD tx	TDP1 cell noCPT	HT1080NT lethal	ALOX12 inh
O=C(c1cc(-c2cccs2)nc2ccccc12)N1CCN(c2cccc(C(F)(F)F)c2)CC1	·	·	·	·	·	-10%
O=C(C[C@@H]1C/C=C\CCC(=O)OC[C@@H]2CCCN2C1=O)N[C@H](CO)Cc1ccccc1	20%	15	2%	2%	3%	5%
CCN(C(=O)c1nn(-c2ccc(C)cc2)c(=O)c2c1c1ccccc1n2C)c1ccc(F)cc1	?	·	·	13µM*	·	-2%
CCCC1=Nc2cc(C(=O)NCCc3ccccc3)ccc2Sc2ccc(C)cc21	4.6µM*	·	·	6.5µM*	·	-3%
Cc1nn(-c2ccc(C(C)C)cc2)c(C)c1[C@@H]1C=C[C@@H](NCc2cccc(C#N)c2)C1	·	·	·	·	·	-14%[176 µM]
CC(C)c1cc(Cn2c3ccccc3c(=O)n2C(C)Cn2cc(-c3ccc(C(C)(C)C)cc3)nn2)on1 (stereo not drawn)	?	-29	?	15µM*	?	-6%
COC(=O)C1=C(C)N(Cc2ccccc2)C(=NCCc2ccccn2)N[C@H]1c1cccc(C(F)(F)F)c1	7.3µM*	-27	-11%	15µM*	-22%	?
CC(=O)c1cccc(NC(=O)c2nc(-c3ccccc3)n(-c3ccccc3)n2)c1	21µM*	·	·	10µM*	·	-23%
CCOc1ccccc1CNC(=O)C(C)n1nc(C)c2c(C)n(-c3ccccc3)nc2c1=O (stereo not drawn)	23µM*	-3	-21%	?	-24%	8%
NS(=O)(=O)c1ccc(-c2ccc(/C=N/Nc3ccc(C(=O)O)cc3)o2)cc1	-17%	-4	0%	-1%	1%	23%
CC(C)C[C@@H](CN1CCC[C@@H]1CN1C(=S)NC[C@@H]1Cc1ccc(O)cc1)N1C[C@H](Cc2ccccc2)N(CCc2ccccc2)C1=S	?	-17	-19%	?	-14%	·
Cc1cnc(/C=C/c2ccc(N(C)C)cc2)cn1	3.2µM*	·	·	2.8µM*	·	·
COc1ccc(Cc2nc3ccc(C(=O)N4CCN(C)C(C)C4)cc3o2)cc1OC (stereo not drawn)	?	-1	-17%	18µM*	-18%	3%
O=C(CSc1nn(-c2ccc(F)cc2)c(=S)s1)NCC1CCCO1 (stereo not drawn)	-20%	-5	-11%	-19%	-1%	11%
Cc1noc2ncnc(N3CCCC(C(=O)Nc4cccc(C(F)(F)F)c4)C3)c12 (stereo not drawn)	15µM*	·	·	18µM*	·	-3%
COc1ccccc1-c1nnc(SCC(=O)N(C)C2(c3ccccc3Cl)CCCCC2=O)n1C (stereo not drawn)	·	·	·	·	·	13%
Cc1c(N=Nc2ccc(O)cc2)c(=O)n(-c2ccccc2)n1C	3%	28	0%	3%	-11%	8%
Cc1ncc2c(c1CNC(=O)C1CCc3ccccc3C1)CCNC2 (stereo not drawn)	·	·	·	·	·	1%
COc1ccc(-c2ccc(SC)nn2)cc1	-29%	-14	23µM*	?	21µM*	37%
COc1ccc(Nc2nc(N)nc(CN3CCN(c4ccc(F)cc4)CC3)n2)cc1	?	?	-2%	15µM*	-17%	-18%
CNc1nc(-c2ccccc2Cl)nc2ccccc12	-17%	·	·	-23%	·	-27%
CCn1ncc(C(=O)N2CCCn3ccnc3C2c2cnn(C)c2)c1C (stereo not drawn)	·	·	·	·	·	34%
CCN(CC)Cc1ccc(CNC(=O)c2n[nH]c(=O)c3ccccc23)cc1	·	·	·	·	·	19%
CCOC(=O)c1cc(-c2ccccc2)n(CC(=O)N(C)c2ccc(OC)cc2)c1C	?	·	·	23µM*	·	-22%
COc1ccc(-c2noc(N3CCN(c4cccc(C)c4C)CC3)n2)cc1OC	18µM*	·	·	7.3µM*	·	-4%
SMILES	TDP1 cell CPT	IL-1B inflam inh	HT1080 IDH1KD tx	TDP1 cell noCPT	HT1080NT lethal	ALOX12 inh
COc1ccc(/C=C/c2nc3ccccc3n2Cc2ccc(OC)c(OC)c2)cc1	?	-54*	-17%	?	-27%	-3%
CCOC(=O)CSc1nc2c(sc(=S)n2-c2ccccc2)c(=O)[nH]1	-12%	-11	2%	-19%	4%	-26%
CCCCOC(=O)c1ccc(NC(=O)Cc2coc3ccc(C(C)C)cc23)cc1	26µM*	·	·	23µM*	·	-9%
CN(Cc1ccsc1)C(=O)Cc1ccc(-c2ccccc2)cc1	·	·	·	·	·	-17%
Cc1ccc(CN2CCCn3nc(C(=O)NCc4ccc(N(C)C)cc4)cc3C2=O)cc1	?	·	·	13µM*	·	5%
O=C(NCCC1CCCCN1S(=O)(=O)c1cccs1)C(=O)Nc1cccc(F)c1 (stereo not drawn)	23µM*	8	-11%	15µM*	2%	-10%
O=S(=O)(c1cccc(-c2nnc(SCc3nc4ccccc4s3)o2)c1)N1CCOCC1	18µM*	-19	2%	?	0%	6%
Cc1nc2nc(CC(=O)Nc3ccccc3F)nn2c(C)c1Cc1ccc(Cl)cc1	·	·	·	·	·	-26%
COCCCNC(=O)c1nc(-c2ccc3[nH]ccc3c2)no1	·	·	·	·	·	-39%
CC1=CC(=NOS(=O)(=O)c2ccc(C)cc2)CC(C)(C)C1	?	0	18%	?	19%	?
O=C(O)c1ccc(-n2nnc3ccccc32)c([N+](=O)[O-])c1	7%	12	1%	6%	7%	-12%
COc1ccc(S(=O)(=O)c2c(C)c(C)n(C(C)C)c2NC(=O)C2CCCO2)cc1 (stereo not drawn)	·	·	·	·	·	16%
CCCn1c(CCCNC(=O)c2ccccc2OC)nc2ccccc21	?	·	·	18µM*	·	-9%
